Screening data (PubChem BioAssay)
ssDAF-12 act: activates DAF-12 receptor from parasite S. stercoralis; HEK293 ssDAF-12/GRIP1 lit1-tk-luc reporter, luminescence; % of 3 µM dafachronic acid response; activation, % at 6.8 µM; hit rate 1% among 370,000; AID 652126;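 active = activation above the mean over all tested compounds plus 3 SD, cut at about 0.9% in these data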;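 note: 0% = DMSO-only wells and 100% = 3 µM delta7-dafachronic acid wells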
DAX1 inh-1: DAX1 (NR0B1) inhibition, primary screen. HEK293T StAR-luciferase reporter, SF-1/DAX-1 repression relief. inhibition, % at 6.8 µM. hit rate 1.1% among 370,000. AID 652010;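 active = inhibition above the mean over all tested compounds plus 3 SD, cut at about 3.6% in these data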;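 note: 0% = DAX-1 cells with DMSO and 100% = cells lacking DAX-1 with DMSO; higher inhibition means more luminescence from relief of DAX-1 repression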
hgDAF-12 ag: activates the H. glycines DAF-12 receptor ligand-binding domain; HEK293 GAL4-hgDAF12 UAS-luciferase reporter, agonist luminescence; normalized to butyrate control; activation, % at 6.8 µM; hit rate 1.8% among 370,000;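 active = activation above a cutoff set at the mean of all screened compounds plus 3 SD, cut at about 10% in these data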;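 note: 0% = DMSO wells and 100% = sodium butyrate wells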
DAX1 inh-2: NR0B1 (DAX1) inhibition. P51843. HEK293 Gal4-DAX1 luciferase reporter, luminescence. inhibition, % at 6.75 µM. hit rate 0.99% among 340,000. AID 504766;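 active = inhibition above the mean over all tested compounds plus 3 SD, cut at about 4.2% in these data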;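 note: 0% = DAX1-transfected cells with DMSO and 100% = empty-vector control cells with DMSO; inhibition shows as a rise in luminescence from relieved DAX1 repression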
Target sequence (P51843 207-470 limits assumed): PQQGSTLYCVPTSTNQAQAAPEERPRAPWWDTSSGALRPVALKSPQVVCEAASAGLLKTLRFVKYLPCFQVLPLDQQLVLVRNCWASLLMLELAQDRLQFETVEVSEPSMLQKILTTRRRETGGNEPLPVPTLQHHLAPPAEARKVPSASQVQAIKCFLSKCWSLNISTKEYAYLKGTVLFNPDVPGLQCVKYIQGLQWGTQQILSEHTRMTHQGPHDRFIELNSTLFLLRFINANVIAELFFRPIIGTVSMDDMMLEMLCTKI
hcDAF12 agonist: activates DAF-12 receptor from parasite H. contortus; HEK293 hcDAF-12 lit1-tk-luc reporter, luminescence; 0% DMSO, 100% Δ7-dafachronic acid; activation, % at 6.8 µM; hit rate 1.4% among 370,000;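 active = activation above the mean of all tested compounds plus 3 SD, cut at about 5.5% in these data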;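 note: 100% = response to 3 µM Δ7-dafachronic acid high control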
LXR ag: LXR-beta agonism as hcDAF-12 counter-screen | shares compounds with hcDAF12 agonist | HEK293 Gal4-LXR tk-luc reporter, luminescence, 24 h; normalized: DMSO 0%, positive control 100% | activation, % at 6.8 µM | 3,400 tested, under 10 active | AID 743027;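 active = mean percent activation of the reporter above a cutoff set as the average over tested compounds plus their standard deviation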
hcDAF12 conf: confirmation of H. contortus DAF-12 agonists | HEK293 hcDAF-12 lit1-tk-luc reporter, luminescence; % of Δ7-dafachronic acid response | activation, % at 6.8 µM | shares compounds with hcDAF12 agonist | hit rate 61% among 3,400 | AID 743032;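 active = mean activation across triplicate tests above the threshold derived from the earlier primary screen, cut at about 5.5% in these data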;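 note: 0% = DMSO only wells and 100% = 3 µM Δ7-dafachronic acid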
hgDAF12 conf: confirmation of H. glycines DAF-12 agonists | activation, % at 6.8 µM | hit rate 80% among 3,300 | shares compounds with hgDAF-12 ag | HEK293 GAL4-hgDAF12 luciferase reporter, agonist mode; percent of butyrate response | AID 743050;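 active = mean activation over triplicate wells above the hit cutoff derived from the earlier primary screen, cut at about 11% in these data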;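 note: 0% = DMSO low control and 100% = 2 mM sodium butyrate high control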
LXRb DAF12 ctr: counter-screen for DAF-12 agonists: agonists of human LXR-beta; shares compounds with hgDAF-12 ag; HEK293 Gal4-LXR luciferase reporter, 24 h; activation, % at 6.8 µM; 3,300 tested, under 10 active; AID 743051;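 active = mean activation of the triplicate above a set limit carried over from the primary screen, none filed active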
* marks the source's active call; other numbers are inactive results; / = not tested or not shown. Most compounds without a hit are left out; they make up all but 4.1% or so of the library.

SMILES | ssDAF-12 act | DAX1 inh-1 | hgDAF-12 ag | DAX1 inh-2 | hcDAF12 agonist | LXR ag | hcDAF12 conf | hgDAF12 conf | LXRb DAF12 ctr
C/C(=N/NC(=O)c1cnccn1)c1ccncc1 | -0.5 | 0.5 | 5.8 | 0.1 | 0.4 | / | / | / | /
CC(C)c1ccc(NC(=O)COc2ccc(F)cc2C(=O)c2cnn(-c3ccccc3)c2)cc1 | 2.2* | 4.1* | 18.0* | 1.2 | 12.2* | 0.9 | 13.7* | 17.4* | 0.5
Nc1c(-c2ccccc2)cnn1-c1cccc(Cl)c1 | -0.2 | 2.5 | 15.0* | 3.6 | 7.1* | 0.9 | 4.2 | 16.6* | 0.7
CN(C)c1ccc(N=Nc2cccc3ccoc23)cc1 | 1.6* | 3.3 | 19.2* | 6.5* | 16.5* | 1.0 | 9.0* | 20.4* | 1.0
Cc1ccccc1OCc1nc2ccccc2c(=O)n1/N=C/c1c[nH]c2ccccc12 | -1.0 | 0.8 | 0.0 | -1.3 | 1.9 | / | / | / | /
CCOC(=O)C(=O)N1CCC(C(=O)NC2CCCc3ccccc32)CC1 (stereo unspecified) | -1.1 | -0.2 | 1.3 | / | -0.3 | / | / | / | /
CC1=C(C(=O)OC(C)(C)C)C(c2ccco2)C(C#N)=C(N)O1 (stereo unspecified) | -1.9 | 0.0 | -1.4 | 1.1 | -0.8 | / | / | / | /
O=C(Nc1ccc2c(c1)OCCO2)c1ccc(Cl)cc1Cl | 0.9 | 2.0 | 13.5* | -1.9 | 8.0* | 1.8 | 8.0* | 18.7* | 0.9
Cc1cccc(Nc2n[nH]c(C)c2[N+](=O)[O-])c1 | -0.2 | 3.7* | 14.4* | 2.3 | 6.8* | 1.1 | 5.8* | 13.7* | 0.7
Cc1occc1C(=O)Nc1ccc2ccccc2c1 | 1.4* | 2.3 | 14.3* | 4.4* | 11.2* | 1.1 | 5.5 | 15.7* | 1.0
O=C(Nc1ccc2c(c1)OCCO2)c1ccc(Br)cc1 | -0.1 | 2.4 | 15.1* | 2.2 | 8.3* | 1.7 | 7.2* | 13.5* | 1.0
Cc1ccc(-c2nc3ccccc3nc2NN)cc1 | 2.2* | 2.9 | 17.9* | 5.1* | 11.7* | 1.8 | 11.3* | 19.9* | 0.8
O=C(Nc1ccc2c(c1)OCO2)c1noc2c1CCCC2 | 0.9 | 1.8 | 15.0* | 1.5 | 8.1* | 1.8 | 8.5* | 16.3* | 1.0
CCn1c(SCC(=O)N(C)CC(=O)Nc2ccc(OC)cc2)nnc1-c1ccco1 | -0.7 | -1.0 | 0.5 | 0.9 | -1.0 | / | / | / | /
CN(C)c1cccc(-c2cnc(N3CCC(C(N)=O)CC3)s2)c1 | 1.8* | / | 16.5* | / | 6.7* | 1.8 | 6.0* | 18.6* | 1.3
O=C(NCSc1ccnc(SCNC(=O)c2ccccc2)n1)c1ccccc1 | -0.2 | 0.8 | -1.1 | -1.2 | 1.8 | / | / | / | /
O=C1c2ccccc2-c2nc3ccccc3cc21 | 1.0* | 2.3 | 15.1* | 3.6 | 7.9* | 1.3 | 9.9* | 16.7* | 0.8
Cc1ccc2nc3sc(C(=O)N4CCN(C)CC4)cc3cc2c1 | -1.7 | / | 2.0 | / | -0.5 | / | / | / | /
C=CCn1ccc(O)c(Cc2ccc(Cl)cc2)c1=O | -1.1 | -0.2 | -0.3 | -0.4 | -2.0 | / | / | / | /
O=C(Nc1nccs1)c1csc2c1CCCC2 | 0.0 | 0.2 | 14.0* | 0.8 | 7.2* | 0.0 | 4.2 | 10.0 | 0.3
CC(C)c1ccc(OCc2nc(-c3ccccn3)no2)c(Br)c1 | 0.9* | 4.1* | 14.8* | 0.5 | 7.6* | 1.4 | 7.0* | 15.7* | 0.7
c1cncc(-c2noc(-c3ccc4ccccc4c3)n2)c1 | 1.0* | 2.6 | 16.6* | -0.1 | 8.8* | 1.2 | 5.0 | 18.6* | 1.2
Cc1ccc(NC(=O)c2ccc3c(c2)OCO3)cc1Cl | 1.7* | 3.4 | 16.9* | 4.7* | 8.0* | 1.3 | 4.5 | 17.7* | 1.1
COc1cc(Cl)ccc1OCc1cc(C(=O)N2CCN(C)CC2)no1 | -0.5 | 0.1 | -2.3 | 0.2 | 0.7 | / | / | / | /
Cc1ccc(NC(=O)c2cnccn2)cc1 | -1.1 | 2.6 | 7.0 | 3.5 | 4.1 | / | / | / | /
